# According to the supplement of paper PMC8728848:
# Many of the other results were omitted from the sample, so the strongest signals are more common in it than they were.
# What was measured:
# Assay in all cases: glycan array binding signal (z-score within array); higher = stronger binding
# Settings in all cases: glycan notation: IUPAC condensed, linker removed
# [1] = biological target: Fuc(a1-2)Gal(b1-3)GalNAc
# Procedure, shortened: (§1)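 Arrays were curated from the Consortium for Functional Glycomics database, 3228 in total, and kept only where the protein sequence was available. Binding is expressed as a within-array Z-score. This score was averaged across arrays of the same protein sequence at different concentrations or buffers and across linkers, and negative values can be read as non-binding.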
# [2] = biological target: Fuc(a1-2)Gal(b1-3)GalNAc(b1-4)[Neu5Ac(a2-3)]Gal(b1-4)Glc
# Procedure, shortened: as §1
# [3] = biological target: Fuc(a1-2)Gal(b1-4)Glc
# Procedure, shortened: as §1
# [4] = biological target: Fuc(a1-2)Gal(b1-4)[Fuc(a1-3)]GlcNAc(b1-3)Gal(b1-4)[Fuc(a1-3)]GlcNAc(b1-3)Gal(b1-4)[Fuc(a1-3)]GlcNAc
# Procedure, shortened: as §1
# [5] = biological target: Fuc(a1-2)Gal6S(b1-3)GlcNAc6S
# Procedure, shortened: as §1
# [6] = biological target: Fuc(a1-2)[Gal(a1-3)]Gal(b1-3)GlcNAc
# Procedure, shortened: as §1
# [7] = biological target: Fuc(a1-2)[Gal(a1-3)]Gal(b1-3)GlcNAc(b1-2)Man(a1-3)[Fuc(a1-2)[Gal(a1-3)]Gal(b1-3)GlcNAc(b1-2)Man(a1-6)]Man(b1-4)GlcNAc(b1-4)[Fuc(a1-6)]GlcNAc
# Procedure, shortened: as §1
# [8] = biological target: Fuc(a1-2)[Gal(a1-3)]Gal(b1-4)GlcNAc(b1-2)Man(a1-3)[Fuc(a1-2)[Gal(a1-3)]Gal(b1-4)GlcNAc(b1-2)Man(a1-6)]Man(b1-4)GlcNAc(b1-4)GlcNAc
# Procedure, shortened: as §1
# [9] = biological target: Fuc(a1-2)[GalNAc(a1-3)]Gal(b1-3)GlcNAc(b1-2)Man(a1-3)[Fuc(a1-2)[GalNAc(a1-3)]Gal(b1-3)GlcNAc(b1-2)Man(a1-6)]Man(b1-4)GlcNAc(b1-4)[Fuc(a1-6)]GlcNAc
# Procedure, shortened: as §1
# [10] = biological target: Fuc(a1-2)[GalNAc(a1-3)]Gal(b1-3)GlcNAc(b1-6)GalNAc
# Procedure, shortened: as §1
# [11] = biological target: Gal(a1-3)[Gal(a1-4)]Gal(b1-4)GlcNAc
# Procedure, shortened: as §1
# [12] = biological target: Gal(a1-4)Gal(b1-3)GlcNAc(b1-2)Man(a1-3)[Gal(a1-4)Gal(b1-3)GlcNAc(b1-2)Man(a1-6)]Man(b1-4)GlcNAc(b1-4)GlcNAc
# Procedure, shortened: as §1
# [13] = biological target: Gal(b1-3)Gal(b1-4)GlcNAc
# Procedure, shortened: as §1
# [14] = biological target: Gal(b1-3)GlcNAc(b1-2)Man(a1-3)[Gal(b1-3)GlcNAc(b1-2)Man(a1-6)]Man(b1-4)GlcNAc(b1-4)GlcNAc
# Procedure, shortened: as §1
# [15] = biological target: Gal(b1-3)GlcNAc(b1-3)Gal(b1-4)[Fuc(a1-3)]GlcNAc
# Procedure, shortened: as §1
# [16] = biological target: Gal(b1-3)GlcNAc(b1-6)[Gal(b1-3)]GalNAc
# Procedure, shortened: as §1
# [17] = biological target: Gal(b1-4)GlcNAc(b1-2)Man(a1-3)[Gal(b1-4)GlcNAc(b1-2)Man(a1-6)]Man(b1-4)GlcNAc(b1-4)[Fuc(a1-6)]GlcNAc
# Procedure, shortened: as §1
# [18] = biological target: Gal(b1-4)GlcNAc(b1-2)Man(a1-3)[Gal(b1-4)GlcNAc(b1-2)Man(a1-6)][Gal(b1-4)GlcNAc(b1-4)]Man(b1-4)GlcNAc(b1-4)[Fuc(a1-6)]GlcNAc
# Procedure, shortened: as §1
# [19] = biological target: Gal(b1-4)GlcNAc(b1-2)Man(a1-3)[Gal(b1-4)GlcNAc(b1-2)Man(a1-6)][GlcNAc(b1-4)]Man(b1-4)GlcNAc(b1-4)[Fuc(a1-6)]GlcNAc
# Procedure, shortened: as §1
# [20] = biological target: Gal(b1-4)GlcNAc(b1-3)Gal(b1-4)GlcNAc(b1-2)Man(a1-3)[Gal(b1-4)GlcNAc(b1-3)Gal(b1-4)GlcNAc(b1-2)Man(a1-6)]Man(b1-4)GlcNAc(b1-4)[Fuc(a1-6)]GlcNAc
# Procedure, shortened: as §1
# [21] = biological target: Gal(b1-4)GlcNAc(b1-3)Gal(b1-4)GlcNAc(b1-3)Gal(b1-4)GlcNAc(b1-2)Man(a1-3)[Gal(b1-4)GlcNAc(b1-3)Gal(b1-4)GlcNAc(b1-3)Gal(b1-4)GlcNAc(b1-2)Man(a1-6)]Man(b1-4)GlcNAc(b1-4)GlcNAc
# Procedure, shortened: as §1
# [22] = biological target: Gal(b1-4)GlcNAc(b1-3)Gal(b1-4)GlcNAc(b1-3)Gal(b1-4)GlcNAc(b1-2)[Gal(b1-4)GlcNAc(b1-3)Gal(b1-4)GlcNAc(b1-3)Gal(b1-4)GlcNAc(b1-6)]Man(a1-6)[Gal(b1-4)GlcNAc(b1-3)Gal(b1-4)GlcNAc(b1-3)Gal(b1-4)GlcNAc(b1-2)Man(a1-3)]Man(b1-4)GlcNAc(b1-4)[Fuc(a1-6)]GlcNAc
# Procedure, shortened: as §1
# [23] = biological target: Gal(b1-4)GlcNAc(b1-3)Gal(b1-4)GlcNAc(b1-3)Gal(b1-4)GlcNAc(b1-3)Gal(b1-4)GlcNAc(b1-2)Man(a1-3)[Gal(b1-4)GlcNAc(b1-3)Gal(b1-4)GlcNAc(b1-3)Gal(b1-4)GlcNAc(b1-3)Gal(b1-4)GlcNAc(b1-2)Man(a1-6)]Man(b1-4)GlcNAc(b1-4)GlcNAc
# Procedure, shortened: as §1
# [24] = biological target: Gal(b1-4)GlcNAc(b1-3)Gal(b1-4)GlcNAc(b1-3)Gal(b1-4)GlcNAc(b1-3)Gal(b1-4)GlcNAc(b1-3)Gal(b1-4)GlcNAc(b1-2)Man(a1-3)[Gal(b1-4)GlcNAc(b1-3)Gal(b1-4)GlcNAc(b1-3)Gal(b1-4)GlcNAc(b1-3)Gal(b1-4)GlcNAc(b1-3)Gal(b1-4)GlcNAc(b1-2)Man(a1-6)]Man(b1-4)GlcNAc(b1-4)GlcNAc
# Procedure, shortened: as §1
# [25] = biological target: Gal3S(b1-4)[Fuc(a1-3)]GlcNAc6S
# Procedure, shortened: as §1
# [26] = biological target: Gal3S6S(b1-4)GlcNAc
# Procedure, shortened: as §1
# [27] = biological target: Glc(a1-6)Glc(a1-6)Glc(a1-6)Glc
# Procedure, shortened: as §1
binder,measurement,setting,value
PX14343G-pdi-535-24-535 (Parabacteroides distasonis) (protein) LDTVPKDQLAPSTTWQTEADAKGFIVGCYKDLLDGNTLLYLDCGSDIGYNNFPWEGFRPWGDGSLSSSNPGQILYDYKSIRKANTFLENVDKVTFSSDAVKANYVAQAKAIRAYKYFLMNWWYGGVPIISSYSSADEAKVERNTEQEVRDYIAKDLDEALAGIAEAPEARGYIAKGAVLAIKMREALYYGDWQKAKDAAKAIIDLKQYELDPDYTNLFKVSGVDSKEIILADQNIETLDGLGTIGQMYNNVDQGWSSIVPTQNLVDMYEMSDGLTKEESKTYDAKHPFANRDPRMAMTILYPGRDWRGDVLNTLDEKLQDGTVNKNFPTYTDNASKSALTWAKYLDPMDQYGDVWSSGACPIVFRYAEVLLTYAEAANELSGPSDEIYGYLNQIRQRVGMGEVDKAKYGTKDKLRELIRRERTVELAGEGLRRADIVRWQEDGKMLAEKVMNGDLLRVTGTINYGESEPTKRAEITGTAVIETRQFSSRNRYLPIPQTSMDKNPNLKQNPGY,glycan array binding signal (z-score),[1],-1.05
same,glycan array binding signal (z-score),[2],-0.439
same,glycan array binding signal (z-score),[3],-0.597
same,glycan array binding signal (z-score),[4],-0.34
same,glycan array binding signal (z-score),[5],0.336
same,glycan array binding signal (z-score),[6],0.064
same,glycan array binding signal (z-score),[7],-0.242
same,glycan array binding signal (z-score),[8],2.43
same,glycan array binding signal (z-score),[9],-1.2
same,glycan array binding signal (z-score),[10],-0.366
same,glycan array binding signal (z-score),[11],2.67
same,glycan array binding signal (z-score),[12],-0.566
same,glycan array binding signal (z-score),[13],0.673
same,glycan array binding signal (z-score),[14],0.51
same,glycan array binding signal (z-score),[15],-0.53
same,glycan array binding signal (z-score),[16],0.402
same,glycan array binding signal (z-score),[17],-0.363
same,glycan array binding signal (z-score),[18],-0.426
same,glycan array binding signal (z-score),[19],-0.515
same,glycan array binding signal (z-score),[20],2.06
same,glycan array binding signal (z-score),[21],1.65
same,glycan array binding signal (z-score),[22],3.07
same,glycan array binding signal (z-score),[23],0.004
same,glycan array binding signal (z-score),[24],2.76
same,glycan array binding signal (z-score),[25],2.01
same,glycan array binding signal (z-score),[26],0.193
same,glycan array binding signal (z-score),[27],0.739
